Most compounds without a hit are left out; they make up all but 11% or so of the library.
3T3 cytotox = Cytotoxic Profiling in NIH 3T3 Cell Line of Diverse Libraries Using Quantitative High-Throughput Screening. NIH 3T3 viability, CellTiter-Glo ATP luminescence, 48-72 h. Potency, µM (titrated, usually from 96.7 µM), without a hit: top-dose activity change, negative = cytotoxicity, usual class: inhibitors. 94,000 compounds, 4.3% hits. AID 1345082, 2018; also: nearly all actives have a fitted effect of over 55% in size
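NIH 3T3 cells at 400 cells/well received 23 nL of compound by pintool and were incubated 48 or 72 h at 37 °C. Viability was read as ATP-coupled CellTiter-Glo luminescence.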
HEK cytotox = Cytotoxic Profiling in HEK 293 Cell Line of Diverse Libraries Using Quantitative High-Throughput Screening; HEK 293 viability, ATP luminescence (CellTiter-Glo), 48-72 h; Potency, µM (titrated, usually from 115 µM), for the others: top-dose activity change, negative = cytotoxicity, usual class: inhibitors; 94,000 compounds, 6.6% hits; also: nearly all actives have a fitted effect of over 60% in size
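Read-out: CellTiter-Glo ATP luminescence. Cells: HEK 293, 250 cells/well. Exposure: 48 or 72 hr, 37 degree Celsius.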
hNpr1 antagonist = Natriuretic polypeptide receptor (hNpr1) antagonism - Primary qHTS; Atrial natriuretic peptide receptor 1 (Homo sapiens), P16066; HEK293 hNpr1 GloSensor cGMP, ANP-stimulated luminescence; Potency, µM (doses to about 46.3 µM), without a hit: at the highest dose activity change, negative = inhibition, most hits filed as inhibitors; 76,000 compounds, 1.6% hits; calls by dose curve; also: nearly all actives have a fitted effect of over 60% in size
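HEK293 cells stably expressing human Npr1 and cGMP GloSensor pGS-40F, loaded 2 h with 2% GloSensor reagent, given compound 30 min at room temperature. Luminescence read before and 20 min after 0.1 nM hNppA.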
FLuc inh = Firefly luciferase inhibition profiling of diverse chemical library using quantitative high-throughput screening. purified P. pyralis luciferase, luminescence, biochemical. Luciferin 4-monooxygenase (Photinus pyralis), P08659. 76,000 compounds, 2.5% hits. AID 1347043, 2019. Potency, µM (highest dose often 115 µM), usual class: inhibitors; also: nearly all actives have a fitted effect of over 65% in size
Target sequence (P08659 whole entry, looked up): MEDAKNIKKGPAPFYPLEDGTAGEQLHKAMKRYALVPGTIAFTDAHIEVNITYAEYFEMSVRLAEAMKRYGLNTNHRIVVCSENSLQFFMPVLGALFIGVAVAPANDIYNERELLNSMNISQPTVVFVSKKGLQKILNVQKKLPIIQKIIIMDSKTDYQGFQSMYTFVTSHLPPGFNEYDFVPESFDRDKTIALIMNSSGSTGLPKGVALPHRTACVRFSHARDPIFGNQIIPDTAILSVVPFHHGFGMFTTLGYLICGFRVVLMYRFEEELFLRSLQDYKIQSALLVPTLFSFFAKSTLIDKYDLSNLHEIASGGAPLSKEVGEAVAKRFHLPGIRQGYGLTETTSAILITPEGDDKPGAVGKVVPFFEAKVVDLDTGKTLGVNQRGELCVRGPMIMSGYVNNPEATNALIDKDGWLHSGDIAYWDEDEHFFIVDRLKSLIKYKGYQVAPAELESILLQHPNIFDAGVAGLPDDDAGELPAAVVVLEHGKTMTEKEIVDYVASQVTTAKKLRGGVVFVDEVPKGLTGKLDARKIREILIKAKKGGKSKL
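Luminescence read by CCD imaging after purified firefly luciferase (10nM final) was added to substrate buffer holding 10uM D-luciferin and 10uM ATP, pH 7.5, pre-dosed with compound.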
An asterisk follows results filed as active; i = inactive; ? = inconclusive; . = not tested or not shown; [ ] = remark or other dose. Unless noted, calls follow the shape of the dose curve; as a rule, active = well fitted curve in the direction sought with a large enough effect; inconclusive = small, poorly fitted or top-dose-only effect, or another doubt; inactive = no such curve, though single readings can be large; an effect the other way counts as inactive or inconclusive. % is scaled to controls: 0 for no effect and ±100 for the full control effect; potency is read from the fitted curve at half-maximal effect.

SMILES	3T3 cytotox	HEK cytotox	hNpr1 antagonist	FLuc inh
CN1CCC2(C1)CN(Cc1ccccc1)c1ccc(C(=O)NCc3cccs3)cc12 (stereo not given)	28.2µM*	44.7µM*	0.0%[70.6 µM]	i
CCC(NC(=O)c1cc(COc2ccccc2F)[nH]n1)c1ccncc1 (stereo not given)	-19.4%	-20.0%	-14.0%	i
O=C(Nc1ccccc1)NC1CCN(c2ccc3nnc(C4CC4)n3n2)C1 (stereo not given)	-28.4%	-12.7%	.	.
O=C(Cc1ccccc1)NC1CCN(c2ccc3nnc(C4CC4)n3n2)C1 (stereo not given)	-3.6%	2.4%	.	.
CCn1ccc(C(=O)NCC2Cn3cccc3CN2Cc2ccccc2)n1 (stereo not given)	?	?	-7.8%	i
COc1ccc(-c2cnc3[nH]cc(CC(=O)NCc4cnccn4)c3c2)cc1	31.6µM*	?	1.1%[70.6 µM]	?
CCOc1ccc(CC(=O)NC2CCN(c3cc(-c4ccc(F)cc4)[nH]n3)C2)cc1OCC (stereo not given)	?	?	-20.0%	i
Cc1ccc(S(=O)(=O)NC[C@H]2O[C@H](Cc3cc(COc4ccccc4)on3)CC[C@@H]2O)cc1	?	?	-24.4%	i
COc1cccc(-c2nccc3c(=O)cc(N(C)C)oc23)c1	70.8µM*	-0.7%[230 µM]	-5.1%[70.6 µM]	i
CCn1cc(CN2CCC3(CC2)CC(c2ccccc2)CN3C)cn1 (stereo not given)	-0.5%	-14.5%	1.1%	i
COc1ccc(CCN2Cc3cc(NC(=O)c4ccc(OC)cc4)ccc3OC(C)C2=O)cc1 (stereo not given)	-27.9%	89.1µM*	0.8%	i
CNC(=O)c1cc(C)nc2onc(C3CCN(C(=O)c4cccc(C)c4)C3)c12 (stereo not given)	-22.8%	-10.7%	.	.
O=C1COc2ccc(-c3ccccc3)nc2CN1Cc1ccccc1	?	112µM*	-15.7%[70.6 µM]	i
CCOc1ccc(C(=O)N2CCC[C@H]2c2nc(-c3ccccc3Cl)no2)cc1	20µM*	?	-12.9%	?
O=C(NC1CCOCC1)c1ccc2c(c1)OCCN(c1ccccc1)C2	?	79.4µM*	-18.5%[70.6 µM]	i
COc1ccc(Nc2ccnc(N3CCCC(C(=O)NCc4cccc(OC)c4)C3)n2)cc1 (stereo not given)	35.5µM*	25.1µM*	.	.
COC[C@@H]1OC[C@@]2(C)C3CC[C@@H](O)[C@@H](CC(=O)NCc4ccc(F)cc4)[C@]3(C)CC[C@H]2O1 (stereo not given in full)	-2.3%	1.9%	5.0%	i
COc1ccc2c(c1)OCC(C(=O)NCCNc1cc(C)ccn1)C2 (stereo not given)	79.4µM*	-14.9%	1.7%	i
CC(C)CNC(=O)c1ccc2c(c1)C1(CCN(C)C1)CN2CC1CC1 (stereo not given)	?	?	-1.1%[70.6 µM]	i
COCC(=O)N1CCc2cn(CC(C)C)c3cccc(c23)C1	?	79.4µM*	-11.0%	i
Cc1ccc(NC(=O)C2CCc3nnc(CN[S+](=O)([O-])c4ccccc4Cl)n32)cc1 (stereo not given)	?	-7.8%	.	.
CCCn1cc2c3c(cccc31)CN(C(=O)Cc1ccc(OC)cc1)CC2	?	?	-9.7%	i
COc1cccc(Nc2ncc(-c3cccc(N(C)C)c3)c3c2OCC3)c1	?	-65.5%[172 µM]	?	?
CC1(c2cccnc2)N(CC2CC2)C(=O)OC12CCN(C(=O)c1ccccc1)CC2 (stereo not given)	?	-1.8%[172 µM]	-7.9%[70.6 µM]	i
COCC(=O)N1CC(N2C(=O)c3c(c(C)nn3-c3ccccc3)C2C)C1 (stereo not given)	-17.8%	3.1%	.	.
O=C(Nc1cccc(Cl)c1)c1nc2cccnc2n(Cc2ccccc2)c1=O	-0.9%	?	.	.
CN1C[C@H](O)C[C@H]1c1nc(-c2ccc3c(c2)OCO3)no1	-21.4%[230 µM]	-25.3%[230 µM]	-13.6%[70.6 µM]	28.2µM*
COc1ccc(-c2cc(N3CCC(NC(=O)c4ccc5c(c4)OCO5)C3)n[nH]2)cc1 (stereo not given)	?	79.4µM*	-7.1%	i

Screening data as filed in PubChem BioAssay.
